The source of these data is paper PMC5540273 (PLoS ONE, 2017).

Molecules are shown by their SMILES.

Among the test systems are PDGFRA; PDGFRB; PDPK1; PFTAIRE2; PHKG1; PHKG2; PIK3C2B; PIK3C2G; PIK3CA; PIK3CB; PIK3CD; PIK3CG; PIKFYVE; PIM1; PIM2; PIM3.
Common to all, as to conditions: concentration: 1 μM, replicates: in singlicate; n = 1
The test system of a further experiment is T1, PCTK2.
T1 construct: gene CDK17

A further experiment relates to T2, PCTK3.
T2 construct: gene CDK18

In another experiment the test system is T3, PFTK1.
T3 construct: gene CDK14

The test system of another experiment is T4, PIK4CB.
T4 construct: gene PI4KB
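Note: KINOMEscan kinase panel screen.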

Consider `CCc1ccc(-c2ccc3c(c2)-c2c(cnn2C)S(=O)(=O)N3C)cc1`, for which the “%Inh” value in the experiment with PCTK2 was determined as 10%; in the experiment on PCTK3 it was 0%; with PDGFRA, 0%; with PDGFRB, 6%; in the experiment with PDPK1, 4%; in the experiment with PFTAIRE2, 0%. Moreover, the “%Inh” value in the experiment with PFTK1 is given as 0%; in the experiment with PHKG1 it was 5%; with PHKG2, 0%; in the experiment with PIK3C2B, 8%; in the experiment on PIK3C2G, 0%; with PIK3CA, 5%. In addition, the “%Inh” value with PIK3CB worked out at 0%; with PIK3CD, 0%; with PIK3CG, 2%; in the experiment with PIK4CB it was 12%; in the experiment with PIKFYVE, 53%; in the experiment on PIM1, 1%. Moreover, the “%Inh” value in the experiment with PIM2 and in the experiment with PIM3 was 0% throughout.

With `COc1cccc(-c2ccc3c(NC(=O)C4CC4)n[nH]c3n2)c1` [SB-710903], the “%Inh” value in the experiment with PCTK2 is given as 19%; in the experiment on PCTK3, 30%; in the experiment with PDGFRA, 0%; in the experiment with PDGFRB, 34%; in the experiment on PDPK1 it was 0%; in the experiment with PFTAIRE2, 10%. In addition, the “%Inh” value in the experiment on PFTK1 worked out at 25%; in the experiment on PHKG1, 0%; with PHKG2, 0%; in the experiment on PIK3C2B, 0%; in the experiment on PIK3C2G it was 0%; in the experiment with PIK3CA, 0%. Moreover, the “%Inh” value is on record as 0% in the experiment on PIK3CB; 9% in the experiment on PIK3CD; 0% in the experiment with PIK3CG; 0% in the experiment with PIK4CB; 27% in the experiment with PIKFYVE; 12% in the experiment on PIM1. Further, the “%Inh” value in the experiment on PIM2 and with PIM3 was 0% throughout.

Regarding `Cl.Cl.NCC(C(=O)Nc1cc(Br)c(-c2ccnc3[nH]ccc23)s1)c1ccccc1` (stereo not shown) [GSK1269851], the “%Inh” value was determined as 6% with PCTK2; 0% with PCTK3; 0% in the experiment on PDGFRA; 38% in the experiment on PDGFRB; 0% in the experiment on PDPK1; 24% in the experiment on PFTAIRE2. Further, the “%Inh” value in the experiment on PFTK1 is reported as 28%; in the experiment on PHKG1, 49%; in the experiment with PHKG2 it was 0%; in the experiment on PIK3C2B it was 0%; in the experiment on PIK3C2G it was 0%; in the experiment on PIK3CA, 0%. In addition, the “%Inh” value worked out at 0% with PIK3CB; 0% in the experiment with PIK3CD; 0% in the experiment with PIK3CG; 9% in the experiment on PIK4CB; 0% in the experiment with PIKFYVE; 19% with PIM1. Besides, the “%Inh” value with PIM2 and in the experiment with PIM3 was 0% each time.

For `O=C(Nc1cccc(Oc2ccc3nc(NC(=O)C4CC4)cn3n2)c1)c1ccccc1C(F)(F)F`, the “%Inh” value in the experiment with PCTK2 worked out at 0%; in the experiment with PCTK3 it was 6%; with PDGFRA, 99.7%; in the experiment on PDGFRB, 100%; with PDPK1 it was 0%; in the experiment with PFTAIRE2, 7%. In addition, the “%Inh” value in the experiment on PFTK1 stood at 0%; in the experiment with PHKG1 it was 18%; in the experiment with PHKG2, 6%; with PIK3C2B it was 0%; in the experiment on PIK3C2G it was 0%; in the experiment on PIK3CA, 0%. The “%Inh” value in the experiment on PIK3CB, in the experiment with PIK3CD, with PIK3CG, in the experiment with PIK4CB, in the experiment on PIKFYVE and with PIM1 was 0% in each case. The “%Inh” value in the experiment with PIM2 and in the experiment on PIM3 was 0% each time.

`Cc1ccc(F)c(C(=O)Nc2cccc(-c3nn4ccccc4c3-c3ccnc(Nc4cccc(F)c4)n3)c2)c1F` [GSK361061]: the “%Inh” value with PCTK2 is 0%; with PCTK3, 16%; with PDGFRA, 6%; in the experiment with PDGFRB, 99.7%; in the experiment on PDPK1, 11%; in the experiment on PFTAIRE2, 18%. The “%Inh” value in the experiment on PFTK1 is given as 11%; with PHKG1, 14%; in the experiment on PHKG2, 6%; with PIK3C2B, 0%; with PIK3C2G, 0%; in the experiment on PIK3CA, 0%. The “%Inh” value with PIK3CB is listed as 0%; in the experiment with PIK3CD it was 0%; with PIK3CG, 0%; in the experiment with PIK4CB it was 0%; in the experiment with PIKFYVE, 0%; in the experiment on PIM1 it was 24%. The “%Inh” value in the experiment with PIM2 stood at 0%; in the experiment with PIM3 it was 7%.

Consider `CC(C)(C)c1ccc2nccc(Nc3cccc(O)c3)c2c1` [GW856795], for which the “%Inh” value with PCTK2 is given as 0%; in the experiment with PCTK3, 0%; in the experiment on PDGFRA, 81%; with PDGFRB, 1%; in the experiment with PDPK1, 96.3%; in the experiment with PFTAIRE2, 0%. Also, the “%Inh” value was found to be 0% in the experiment on PFTK1; 0% with PHKG1; 9% in the experiment on PHKG2; 38% in the experiment with PIK3C2B; 25% in the experiment with PIK3C2G; 0% with PIK3CA. In addition, the “%Inh” value with PIK3CB came to 0%; with PIK3CD it was 3%; in the experiment on PIK3CG, 33%; with PIK4CB, 0%; in the experiment with PIKFYVE, 42%; with PIM1, 7%. The “%Inh” value in the experiment on PIM2 and with PIM3 was 0% throughout.

For `CN1CCN(CCCNc2nccc(-c3c(-c4ccc(F)cc4)nn4cc(C(F)(F)F)ccc34)n2)CC1` [GW621581], the “%Inh” value with PCTK2 stood at 0%; with PCTK3, 12%; with PDGFRA, 0%; in the experiment with PDGFRB, 10%; with PDPK1, 3%; with PFTAIRE2, 13%. Moreover, the “%Inh” value is 0% with PFTK1; 0% in the experiment with PHKG1; 0% with PHKG2; 0% with PIK3C2B; 3% in the experiment on PIK3C2G; 0% in the experiment with PIK3CA. The “%Inh” value in the experiment with PIK3CB was determined as 0%; with PIK3CD, 10%; with PIK3CG, 0%; in the experiment on PIK4CB, 1%; in the experiment with PIKFYVE it was 95.6%; in the experiment on PIM1 it was 10%. Moreover, the “%Inh” value with PIM2 and with PIM3 was 0% each time.

For `O=C(Nc1cccc(-c2nn3ccccc3c2-c2ccnc(Nc3cccc(C(F)(F)F)c3)n2)c1)c1c(F)cccc1F` [GSK292658], the “%Inh” value with PCTK2 is 0%; in the experiment on PCTK3 it was 0%; in the experiment with PDGFRA it was 10%; with PDGFRB, 97.3%; in the experiment with PDPK1, 0%; with PFTAIRE2, 15%. Further, the “%Inh” value is on record as 8% in the experiment with PFTK1; 0% in the experiment on PHKG1; 0% in the experiment on PHKG2; 0% in the experiment on PIK3C2B; 22% in the experiment with PIK3C2G; 0% in the experiment on PIK3CA. In addition, the “%Inh” value in the experiment with PIK3CB came out at 0%; in the experiment with PIK3CD, 0%; with PIK3CG, 0%; in the experiment on PIK4CB it was 8%; in the experiment with PIKFYVE, 1%; in the experiment with PIM1 it was 0%. Also, the “%Inh” value in the experiment on PIM2 and with PIM3 was 0% throughout.

Regarding `COC(=O)Nc1nc2cc(Oc3ccc(NC(=O)Nc4cc(C(F)(F)F)ccc4F)cn3)ccc2[nH]1.Cl.Cl` [GW681170], the “%Inh” value with PCTK2 amounted to 16%; in the experiment on PCTK3, 16%; in the experiment on PDGFRA it was 94.7%; in the experiment with PDGFRB, 99.8%; with PDPK1 it was 0%; in the experiment with PFTAIRE2, 68%. For the same compound, the “%Inh” value in the experiment on PFTK1 stood at 21%; in the experiment with PHKG1 it was 0%; in the experiment with PHKG2, 0%; in the experiment with PIK3C2B, 0%; in the experiment on PIK3C2G, 0%; in the experiment on PIK3CA it was 0%. In addition, the “%Inh” value was determined as 5% with PIK3CB; 0% in the experiment with PIK3CD; 0% in the experiment with PIK3CG; 0% in the experiment with PIK4CB; 0% in the experiment on PIKFYVE; 9% in the experiment on PIM1. The “%Inh” value in the experiment on PIM2 and in the experiment with PIM3 was 0% throughout.

As for `COC(=O)Nc1nc2ccc(Oc3ccc(NC(=O)Nc4cc(C(F)(F)F)ccc4F)cc3)cc2n1C.Cl` [GW692089], the “%Inh” value in the experiment with PCTK2 was 0%; in the experiment with PCTK3, 12%; in the experiment on PDGFRA it was 78%; with PDGFRB, 100%; with PDPK1, 0%; in the experiment with PFTAIRE2, 6%. In addition, the “%Inh” value in the experiment with PFTK1 is 4%; in the experiment on PHKG1, 0%; with PHKG2, 0%; in the experiment with PIK3C2B, 0%; in the experiment on PIK3C2G, 4%; in the experiment with PIK3CA, 0%. The “%Inh” value in the experiment on PIK3CB came to 0%; with PIK3CD, 0%; in the experiment on PIK3CG, 0%; with PIK4CB, 0%; in the experiment on PIKFYVE it was 6%; in the experiment with PIM1 it was 0%. Further, the results for the “%Inh” value in the experiment with PIM2 and in the experiment with PIM3 were 24% and 0%, respectively.

For `Cc1ccc(C(=O)N2CC[C@@H](O)C2)cc1-n1c(C)cc(OCc2ccc(F)cc2F)c(Br)c1=O`, the “%Inh” value is given as 0% with PCTK2; 7% in the experiment with PCTK3; 4% in the experiment on PDGFRA; 77% with PDGFRB; 30% with PDPK1; 2% with PFTAIRE2. For the same compound, the “%Inh” value in the experiment with PFTK1 was 12%; in the experiment with PHKG1, 0%; in the experiment with PHKG2 it was 0%; with PIK3C2B it was 0%; with PIK3C2G it was 0%; with PIK3CA, 0%. In addition, the “%Inh” value in the experiment on PIK3CB is given as 0%; in the experiment with PIK3CD, 0%; in the experiment on PIK3CG, 0%; in the experiment with PIK4CB, 0%; in the experiment on PIKFYVE, 28%; in the experiment on PIM1 it was 0%. Besides, the results for the “%Inh” value with PIM2 and in the experiment with PIM3 were 7% and 1%, respectively.
